PubChem BioAssay (NCI)
Several values for one entry are separate records, joined by “and”; a condition that tells them apart may be missing. Equal entries are not always repeated. The panel holds about 83,000 compounds, 20% with a hit somewhere; the sample as a whole holds those more often.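 In brief: 96-well plates, 48 h treatment, single concentration, percent growth endpoint.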 Values without a mark were called inactive. Activity calls are given as the source filed them.

system: OVCAR-8 ovarian; test: NCI-60 one-dose screen, 48 h (100 = growth as untreated, 0 = no growth, -100 = all killed); conditions: 10 µM unless noted
Procedure: Growth inhibition of the OVCAR-8 human tumor cell line is measured as a screen for anti-cancer activity. Cells are grown in 96 well plates and exposed to the test compound for 48 hours. Compounds are tested at a single concentration, which is 10^-5 M for most compounds. The reported endpoint is percent growth (GI% or GIPRCNT), where numbers from 0 - 100% represent growth inhibition, and numbers from -100% - 0 represent cell death. For example, a value of 40 represents 60% growth inhibition. A value of 0 means no net growth occurred over the course of the experiment. A value of -40 indicates 40% of cells at the beginning of the experiment died by the end of the experiment. A value of -100 means all cells are dead at the end of the experiment.
NCI-60 Human Tumor Cell Lines Screen was performed using the standard one-dose NCI protocol, which is described in more detail at https://dtp.cancer.gov/discovery_development/nci-60/default.htm.
Compounds with GIPRCNT values below 10 were considered active. Activity score was based on GIPRCNT using the following formula: […]
Score is 0 for GIPRCNT values of 100 or above, 50 for GIPRCNT values of 0, and 100 for GIPRCNT values of -100.

| SMILES | growth |
| --- | --- |
| CC/C=C\C/C=C\C[C@H](O)C/C=C1/C(=O)C=C[C@@H]1C/C=C\CCCC(=O)OC | 7.41% (active) |
| O=C(Nc1ccc2ncsc2c1)c1csc(Nc2ccc3[nH]ncc3c2)n1 | 45.7% |
| COc1ccc2c(c1)CCNC21C(=O)Nc2c(Br)cc(Br)cc21 (stereo not given) | 101% |
| O=C(Cc1ccc(F)cc1)c1ccccc1 | 104% |
| C=C1C(=O)O[C@H]2[C@H]1CC/C(CNS(=O)(=O)c1ccc3ccccc3c1)=C\CC[C@@]1(C)O[C@@H]21 | -17.2% (active) |
| CC(=O)Nc1c(I)c(NC(C)=O)c(I)c(C(=O)O)c1I | 101% and 96.3% |
| Cn1c(=O)c2c(nc(Nc3cc(=O)[nH]c(=O)[nH]3)n2Cc2ccccc2)n(C)c1=O | 7.39% (active) |
| O=C(/C=C/C12c3ccccc3C(c3ccccc31)C1C(=O)NC(=O)C12)c1ccncc1 (stereo not given) | 1.79% (active) |
| CC[C@]1(O)CC2CN(CCc3c([nH]c4ccccc34)C(C(=O)OC)(c3cc4c(cc3OC)N(C=O)[C@H]3[C@@](O)(C(=O)OC)[C@H](OC(C)=O)[C@]5(CC)[C@@H]6C[C@@H]6CN6CC[C@]43[C@@H]65)C2)C1 (stereo not given in full) | 10.3% |
| C=C1C(=O)O[C@H]2[C@H]1CC/C(COC(=O)NCCCCNC(=O)OC/C1=C/CC[C@@]3(C)O[C@H]3[C@H]3OC(=O)C(=C)[C@@H]3CC1)=C\CC[C@@]1(C)O[C@@H]21 | 12.5% |
| CC(=O)c1c(C)nc2ccccc2c1/C=C/c1cccc(C)c1 | 69.4% |
| C[N+]1=C(/C=C\C=C\c2ccccc2)C(C)(C)c2ccccc21 | 12.2% |
| COc1cc2nc3cc([N+](=O)[O-])ccc3c(NCCNCC(C)(C)O)c2cc1OC | -3.94% (active) |
| NCCOCCOc1ccccc1 | 107% |
| CC1=CC=C(NC(=O)/C=C/c2ccccc2)CC1Nc1nccc(-c2cccnc2)n1 (stereo not given) | 61% |
| Cc1ccc(Cl)cc1N1CCN(C(=O)[C@@H]2C[C@@H]2c2ccc(F)cc2)CC1 | 90.5% |
| Cc1nc2cccc(NCCCCC(=O)NO)c2c(=O)n1-c1ccccc1 | 39.5% |
| O=C(CCl)N(O)c1ccc(/C=C/c2ccccc2)cc1 | 63.1% and 89.3% |
| CN1Cn2c(ccc2C(F)(F)F)C(=O)CS1(=O)=O | 108% |
| O=C(/C=C/c1ccc(Cl)s1)c1ccc(Cl)s1 | 107% and 102% |

| SMILES | growth |
| --- | --- |
| Cn1cc2c(=O)nc3c(-c4nc5ccccc5[nH]4)n[nH]n3c2n1 | 70.9% |
| COc1ccc2c(c1)CC[C@@H]1[C@@H]2CC[C@]2(C)C3C(=CCC4C(=O)N(c5ccccc5)C(=O)C43)C[C@@H]12 (stereo not given in full) | 86.2% |
| COc1ccc(-c2c[nH]c(C(=O)O)c2-c2cc(OC)c(OC)c(OC)c2)cc1 | 51.4% |
| N#Cc1c(N)nnn1Cc1cc(=O)oc2ccc(O)cc12 | 100% |
| O=c1oc2c(Br)cc(Br)cc2cc1-c1cc(-c2ccc(-c3cc(-c4cc5cc(Br)cc(Br)c5oc4=O)nc(-c4cc5cc(Br)cc(Br)c5oc4=O)c3)cc2)cc(-c2cc3cc(Br)cc(Br)c3oc2=O)n1 | 108% |
| O=C(O)c1ccccc1Cc1ccc(F)c2ccccc12 | 101% and 102% |
| COc1cc(Nc2nc3ccccc3cc2C(=O)Nc2ccc(F)c(F)c2)cc(OC)c1OC | 15.5% |
| CCc1c2c(nc3ccc(OCc4ccc(B5OC(C)(C)C(C)(C)O5)cc4)cc13)-c1cc3c(c(=O)n1C2)COC(=O)[C@]3(O)CC | 10.6% |
| O=C1/C(=C/c2cn(-c3ccccc3)nc2-c2ccccc2)SC(=S)N1c1ccc(Cl)cc1 | 64.5% |
| Nc1n[nH]c2cccc(C#Cc3cccc(NC(=O)c4ccc(N5CCOCC5)c(C(F)(F)F)c4)c3)c12 | 10.7% |
| CN1CCCc2cc(/C=C3\SC(=S)N(C(Cc4ccc(O)cc4)C(=O)O)C3=O)ccc21 (stereo not given) | 99.2% |
| Nc1nc(Cl)nc2c1ncn2C1OC(CO)C(O)C1O (stereo not given) | 22.9% and 29.3% |
| CCN1CCN(CC(=O)Nc2nc3ccc(NCc4ccc(C)cc4)cc3s2)CC1 | 85.9% |
| COCCOc1cc2ncnc(N3CCN(S(=O)(=O)c4ccccc4Cl)CC3)c2cc1OCCOC | 93.9% |
| COc1ccc(-c2ccc(-c3ccc(C(=N)N)cn3)s2)cc1Cl | -50.5% (active) |
| CN(C)CCCn1c2nc(=O)[nH]c(=O)c-2nc2cc(Cl)c(Cl)cc21 | 50% |
| Cc1ccc(-c2nc3nc(-c4ccccc4)nc(N4CCCNCC4)c3o2)cc1 | -48.4% (active) |
| CCOC(=O)CC1CSC(c2cccc(Cl)c2)=N1 (stereo not given) | 102% |
| O=C1OCC2=C1C(c1cccc([N+](=O)[O-])c1)c1cc3c(cc1N2CCO)CCC3 (stereo not given) | 5.88% (active) |
| COc1ccc(/C=N/C2=C(C#N)C(c3ccccc3)c3c(ccc4ccccc34)O2)cc1 (stereo not given) | 37.6% |
